# Results reported in ChEMBL document CHEMBL1201862, “PubChem BioAssay data set” (2004).
# Molecular target: T1, Thyroid hormone receptor beta (Homo sapiens) (UniProt P10828)
# T1 sequence (whole entry): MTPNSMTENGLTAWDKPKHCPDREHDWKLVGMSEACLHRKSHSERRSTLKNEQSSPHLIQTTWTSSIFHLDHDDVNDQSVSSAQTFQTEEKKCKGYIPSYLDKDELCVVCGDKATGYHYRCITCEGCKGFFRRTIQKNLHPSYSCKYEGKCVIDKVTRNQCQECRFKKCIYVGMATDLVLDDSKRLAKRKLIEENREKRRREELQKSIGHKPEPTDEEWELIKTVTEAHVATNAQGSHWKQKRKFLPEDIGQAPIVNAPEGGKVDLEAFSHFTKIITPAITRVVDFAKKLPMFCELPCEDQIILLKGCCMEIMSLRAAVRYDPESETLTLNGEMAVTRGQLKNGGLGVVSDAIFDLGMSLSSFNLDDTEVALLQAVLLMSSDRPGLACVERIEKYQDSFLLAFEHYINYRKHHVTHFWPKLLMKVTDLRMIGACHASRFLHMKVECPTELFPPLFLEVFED
# Assay: qHTS Assay for Inhibitors of the Interaction of Thyroid Hormone Receptor and Steroid Receptor Coregulator 2: Probe Summary. [Related pubchem assays (depositor defined):AID1469, AID1479, AID1567, AID1568, AID1570, AID1571, AID1573, AID2444, AID2447, AID2448, AID2449, AID2455, AID2479, AID2487, AID2490, AID2552]; call rule not given here
# Format: functional
row,SMILES,Potency
1,CC1CCN(C(=O)COC(=O)c2ccc(S(C)(=O)=O)c([N+](=O)[O-])c2)CC1,9800 nM (active)
2,CCC(OC(=O)c1ccc(S(C)(=O)=O)c([N+](=O)[O-])c1)C(=O)NC1C2CC3CC(C2)CC1C3 (centres undefined),1100 nM (active)
3,CC(OC(=O)c1ccc(S(C)(=O)=O)c([N+](=O)[O-])c1)C(=O)NC1C2CC3CC(C2)CC1C3 (centres undefined),1400 nM (active)
4,CCCC1CCN(C(=O)COC(=O)c2ccc(S(C)(=O)=O)c([N+](=O)[O-])c2)CC1,3300 nM (active)
